According to PubChem BioAssay (Tox21):
Unmarked numbers belong to inactive results. Results filed as inconclusive are left out. Entries that show only a call come without a potency. Active and inactive are the calls of the source. Unless noted, the call rests on the fitted dose curve; in most records, active means well fitted curve in the direction sought with a large enough effect in the repeat runs; inconclusive means weak or mixed curves; inactive means no such curve, though single readings can be large; an effect the other way counts as inactive or inconclusive.

What was measured:
[1] = qHTS assay to identify small molecule antagonists of the estrogen receptor alpha (ER-alpha) signaling pathway using the BG1 cell line in the presence of 0.1 nM 17-beta-estradiol - cell viability counter screen (AID 1259241); further: nearly all actives have a fitted effect of over 40% in size
Procedure, shortened: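 VM7Luc4E2, 4,000 cells/well, phenol red-free medium + 10% charcoal-stripped FBS; 24 hr plating; cpd + 0.1 nM E2 final, 22 hr 37C/5% CO2; CellTiter-Fluor 30 min, fluorescence.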

[2] = qHTS assay to identify small molecule antagonists of the androgen receptor (AR) signaling pathway using the MDA cell line in the presence of 0.5 nM R1881 - cell viability counter screen (AID 1259242); further: nearly all actives have a fitted effect of over 45% in size
Procedure, shortened: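 Counter screen for cytotoxicity run in the same wells as the AR antagonist reporter screen: MDA-kb2 cells were treated 16 hr with test compounds and 0.5 nM R1881, then live-cell protease activity was measured by fluorescence.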

[3] = qHTS assay to identify small molecule phospholipidosis (PLD) inducers (AID 1259344; active means well fitted curve in the direction sought with a large enough effect; an effect the other way counts as inactive or inconclusive)
Procedure, shortened: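 HepG2 cells on collagen I, attached 4 h at 37 C, were co-treated with compound and LipidTOX Red dye for 24 h at 37 C, then fixed with paraformaldehyde plus Hoechst 33342 and imaged by high-content microscopy for phospholipid accumulation.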

[4] = qHTS assay to identify small molecule HDAC inhibitors (AID 1259364); further: top concentration of the series differs between compounds; nearly all actives have a fitted effect of over 45% in size
Procedure, shortened: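 Luminescence from a cell-permeant luminogenic class I/II HDAC substrate reports endogenous deacetylase activity in intact HCT-116 cells treated with compounds for 2 h.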

[5] = qHTS assay to identify small molecule HDAC inhibitors - cell viability counter screen (AID 1259365); further: series mostly up to about 92 µM; nearly all actives have a fitted effect of over 50% in size
Procedure, shortened: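 Luminescence from CellTiter-Glo, developed 30min at room temperature, reports viability of wild-type HCT-116 cells treated 2hr with compounds at 37 C and 5% CO2 after overnight plating.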

[6] = qHTS assay to identify small molecule agonists of the sonic hedgehog signaling (Shh) pathway - cell viability counter screen (AID 1259366); further: nearly all actives have a fitted effect of over 50% in size
Procedure, shortened: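 Cytotoxicity counter screen run in the same wells as the Shh reporter assay. NIH/3T3 cells carrying a Gli1 response element–driven luciferase were treated with DMSO-dissolved compounds for 24hr, and live-cell protease activity was measured with CellTiter-Fluor.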

[7] = qHTS assay to identify small molecule antagonists of the sonic hedgehog signaling (Shh) pathway - cell viability counter screen (AID 1259367); further: nearly all actives have a fitted effect of over 55% in size
Procedure, shortened: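 NIH/3T3-derived Gli1-Luc reporter cells (2,000 per well) rested 4 hr at 37 C, then received DMSO compounds plus conditioned medium. After 23 hr of treatment, CellTiter-Fluor was added for 1 hr at 37C and fluorescence read.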

[8] = qHTS assay to identify small molecule agonists of the sonic hedgehog signaling (Shh) pathway (AID 1259368; calls by dose curve;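 further: NIH/3T3-derived 3T3Gli1-Luc cells carrying a stable Gli1-driven firefly luciferase reporter; series mostly up to about 92 µM; nearly all actives have a fitted effect of over 15% in size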)
Procedure, shortened: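 3T3Gli1-Luc (NIH/3T3 clone, stable Gli1-Luc); 4 hr pre-incubation, then cpd in DMSO 24 hr, 37 C/5% CO2; luciferase reagent 30 min RT; luminescence.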

[9] = biological target: Estrogen receptor (Homo sapiens) (UniProt P03372); assay: qHTS assay to identify small molecule antagonists of the estrogen receptor alpha (ER-alpha) signaling pathway using the BG1 cell line in the presence of 0.1 nM 17-beta-estradiol (AID 1259244); further: nearly all actives have a fitted effect of over 50% in size; further: potency means the concentration at half of the fitted maximal effect
Chain of Estrogen receptor (Homo sapiens) (P03372 whole entry, looked up): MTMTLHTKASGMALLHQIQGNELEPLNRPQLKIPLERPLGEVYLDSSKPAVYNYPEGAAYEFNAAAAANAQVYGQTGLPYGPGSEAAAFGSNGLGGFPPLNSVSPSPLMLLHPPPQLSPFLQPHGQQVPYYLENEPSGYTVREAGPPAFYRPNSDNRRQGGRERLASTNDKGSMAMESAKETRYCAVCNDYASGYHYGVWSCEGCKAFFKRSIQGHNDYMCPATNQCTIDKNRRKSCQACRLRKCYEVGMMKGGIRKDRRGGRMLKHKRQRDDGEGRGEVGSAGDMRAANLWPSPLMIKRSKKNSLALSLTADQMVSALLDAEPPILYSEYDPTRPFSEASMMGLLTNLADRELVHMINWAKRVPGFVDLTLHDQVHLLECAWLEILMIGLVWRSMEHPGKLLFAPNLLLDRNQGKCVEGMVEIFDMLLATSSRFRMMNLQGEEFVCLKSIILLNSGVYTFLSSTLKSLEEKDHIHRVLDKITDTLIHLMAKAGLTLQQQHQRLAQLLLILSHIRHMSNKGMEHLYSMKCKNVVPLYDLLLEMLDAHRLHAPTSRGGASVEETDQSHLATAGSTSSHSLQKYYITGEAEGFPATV
Procedure, shortened: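 Cells: VM7Luc4E2, endogenous ER-alpha, 4x ERE-luc stable. Pre-culture 5 d, phenol red-free, charcoal-stripped FBS. Plated 24 h, compound + E2 0.1 nM final, 22 h 37C/5% CO2. Readout ONE-Glo luminescence.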

CC(C)N(CCC(C(N)=O)(c1ccccc1)c1ccccn1)C(C)C (stereo not given)
Potency [1]: inactive | Potency [2]: inactive | outcome [3]: inactive | Potency [4]: inactive | Potency [5]: inactive | Potency [6]: inactive | Potency [7]: inactive | Potency [8]: inactive

CCCCC(CC)COP(=O)(Oc1ccccc1)Oc1ccccc1 (stereo not given)
Potency [1]: inactive | Potency [2]: inactive | Potency [9]: inactive | Potency [4]: inactive | Potency [5]: inactive | Potency [6]: inactive | Potency [7]: inactive | Potency [8]: inactive

COc1cc(Cl)c(OC)cc1Cl
Potency [1]: inactive | Potency [2]: inactive | Potency [9]: inactive | Potency [4]: inactive | Potency [5]: inactive | Potency [6]: inactive | Potency [7]: inactive | Potency [8]: inactive

Cc1ccc(N)cc1C
Potency [1]: inactive | Potency [2]: inactive | Potency [9]: inactive | Potency [4]: inactive | Potency [5]: inactive | Potency [6]: inactive | Potency [7]: inactive | Potency [8]: inactive

O=C(CBr)OCc1ccccc1
Potency [1]: inactive | Potency [2]: inactive | Potency [9]: inactive | Potency [4]: inactive | Potency [5]: inactive | Potency [6]: inactive | Potency [8]: inactive

CN1C(=O)C(O)N=C(c2ccccc2)c2cc(Cl)ccc21 (stereo not given)
Potency [1]: inactive | Potency [2]: inactive | outcome [3]: inactive | Potency [4]: inactive | Potency [5]: inactive | Potency [6]: inactive

CC(=O)CCC(C)=O
Potency [1]: inactive | Potency [2]: inactive | Potency [9]: inactive | Potency [4]: inactive | Potency [5]: inactive | Potency [6]: inactive | Potency [7]: inactive | Potency [8]: inactive

O=C(O)COc1ccc(Cl)cc1
Potency [1]: inactive | Potency [2]: inactive | Potency [9]: inactive | Potency [4]: inactive | Potency [5]: inactive | Potency [6]: inactive | Potency [8]: inactive

Cl/C=C\Cl
Potency [1]: inactive | Potency [2]: inactive | Potency [9]: inactive | Potency [4]: inactive | Potency [5]: inactive | Potency [6]: inactive | Potency [7]: inactive | Potency [8]: inactive

NC(=O)C(Cl)(Cl)Cl
Potency [1]: inactive | Potency [2]: inactive | Potency [9]: inactive | Potency [4]: inactive | Potency [5]: inactive | Potency [6]: inactive | Potency [8]: inactive

CCOc1nc(F)cc2nc(S(=O)(=O)Nc3c(Cl)cccc3Cl)nn12
Potency [1]: inactive | Potency [2]: inactive | Potency [9]: inactive | Potency [4]: inactive | Potency [5]: inactive | Potency [8]: inactive

N#Cc1ccc(Cl)cc1
Potency [1]: inactive | Potency [2]: inactive | Potency [9]: inactive | Potency [4]: inactive | Potency [5]: inactive | Potency [6]: inactive | Potency [7]: inactive | Potency [8]: inactive

CNP(=O)(OC)Oc1ccc(C(C)(C)C)cc1Cl (stereo not given)
Potency [1]: inactive | Potency [2]: inactive | Potency [9]: inactive | Potency [4]: inactive | Potency [5]: inactive | Potency [6]: inactive | Potency [7]: inactive | Potency [8]: inactive

C=CC(C)=O
Potency [1]: inactive | Potency [2]: inactive | Potency [9]: inactive | Potency [4]: inactive | Potency [5]: inactive | Potency [6]: inactive | Potency [8]: inactive

O=C1C(=O)c2cccc3cccc1c23
Potency [1]: inactive | Potency [2]: inactive | Potency [9]: 54.4 µM (active) | Potency [4]: inactive | Potency [5]: inactive | Potency [6]: inactive | Potency [8]: inactive

CO[C@@H]1[C@H](OC(=O)NC(=O)CCl)CC[C@]2(CO2)[C@H]1[C@@]1(C)O[C@@H]1CC=C(C)C
activity change, negative = cytotoxicity [1]: -6.95% [at 19 µM] | viability change, negative = cytotoxic [2]: -0.0338% [at 19 µM] | activity change, negative = inhibition [9]: -0.212% [at 19 µM] | activity change, negative = inhibition [4]: -1.01% [at 19 µM] | activity change, negative = cytotoxicity [5]: 12.9% [at 19 µM] | viability change, negative = cytotoxic [6]: -8.47% [at 19 µM] | viability change, negative = cytotoxic [7]: -7.4% [at 19 µM] | activity change [8]: -3.77% [at 18.9 µM, active compounds read high]

O=C(NC(=O)c1c(F)cccc1F)Nc1ccc(OC(F)(F)C(F)OC(F)(F)F)c(Cl)c1 (stereo not given)
Potency [1]: inactive | Potency [2]: inactive | Potency [9]: inactive | Potency [4]: inactive | Potency [5]: inactive | Potency [6]: inactive | Potency [8]: inactive

CCOP(=S)(Oc1ccc([N+](=O)[O-])cc1)c1ccccc1 (stereo not given)
Potency [1]: inactive | Potency [2]: inactive | Potency [9]: inactive | Potency [4]: inactive | Potency [5]: inactive | Potency [6]: inactive | Potency [8]: inactive

c1ccoc1
Potency [1]: inactive | Potency [2]: inactive | Potency [9]: inactive | Potency [4]: inactive | Potency [5]: inactive | Potency [6]: inactive | Potency [7]: inactive | Potency [8]: inactive

C[C@H]1CNCCc2ccc(Cl)cc21
Potency [1]: inactive | Potency [2]: inactive | PLD induction [3]: 0.0663% [at 7.66 µM] | Potency [4]: inactive | Potency [5]: inactive | Potency [6]: inactive | Potency [7]: inactive | Potency [8]: inactive

CCCN(CCC)c1c([N+](=O)[O-])cc(S(C)(=O)=O)cc1[N+](=O)[O-]
Potency [1]: inactive | Potency [2]: inactive | Potency [9]: inactive | Potency [4]: inactive | Potency [5]: inactive | Potency [6]: inactive | Potency [7]: inactive | Potency [8]: inactive

CC(O)(CS(=O)(=O)c1ccc(F)cc1)C(=O)Nc1ccc(C#N)c(C(F)(F)F)c1 (stereo not given)
Potency [1]: inactive | Potency [2]: inactive | outcome [3]: inactive | Potency [4]: inactive | Potency [5]: inactive | Potency [6]: inactive | Potency [7]: inactive | Potency [8]: inactive

CC1(C)[C@H](C=C(Cl)Cl)[C@@H]1C(=O)O[C@@H](C#N)c1cccc(Oc2ccccc2)c1
Potency [1]: inactive | Potency [2]: inactive | Potency [9]: inactive | Potency [4]: inactive | Potency [5]: inactive | Potency [6]: inactive | Potency [7]: inactive | Potency [8]: inactive

ClCc1ccccc1
Potency [1]: inactive | Potency [2]: inactive | Potency [4]: inactive | Potency [5]: inactive | Potency [6]: inactive

C=CC(=O)OC
Potency [1]: inactive | Potency [2]: inactive | Potency [4]: inactive | Potency [5]: inactive | Potency [6]: inactive | Potency [7]: inactive | Potency [8]: inactive

CC(C)(C)C(O)C(Oc1ccc(Cl)cc1)n1cncn1 (stereo not given)
Potency [1]: inactive | Potency [2]: inactive | PLD induction [3]: -1.67% [at 3.15 µM] | Potency [4]: inactive | Potency [5]: inactive | Potency [6]: inactive | Potency [8]: inactive

O=C(O)C1(c2ccc3c(c2)OC[C@H](Cc2ccc(-c4ccccc4)cc2)[C@H]3O)CCCC1
Potency [1]: inactive | Potency [2]: inactive | Potency [4]: inactive | Potency [5]: inactive | Potency [6]: inactive | Potency [7]: inactive

CCn1cc[n+](C)c1
Potency [1]: inactive | Potency [2]: inactive | Potency [4]: inactive | Potency [5]: inactive | Potency [6]: inactive | Potency [7]: inactive

CN1C(=O)NC(=O)C(C)(C2=CCCCC2)C1=O (stereo not given)
Potency [1]: inactive | Potency [2]: inactive | outcome [3]: inactive | Potency [4]: inactive | Potency [5]: inactive | Potency [6]: inactive | Potency [8]: inactive

Clc1cccc(SC2CCNCC2)n1
Potency [1]: inactive | Potency [2]: inactive | outcome [3]: inactive | Potency [4]: inactive | Potency [5]: inactive | Potency [6]: inactive | Potency [8]: inactive

CCOP(=O)(OCC)SCCSCC
Potency [1]: inactive | Potency [2]: inactive | Potency [4]: inactive | Potency [5]: inactive | Potency [6]: inactive | Potency [7]: inactive | Potency [8]: inactive
